The source of these data is PubChem BioAssay (NCATS).

Assay [1] has as its target Aldehyde dehydrogenase, mitochondrial (Homo sapiens) (UniProt P05091). Nature of the assay: qHTS for Inhibitors of the Aldehyde Dehydrogenase Family (ALDH2) Primary screen (AID 2061308).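 Note: plate controls were vehicle for no effect and reference inhibitor for full effect; nearly all actives have a fitted effect of over 55% in size.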 On the technique in general: In qHTS, concentration-response curves come from the screen itself.
For assay [2], the target named is Retinaldehyde dehydrogenase 3 (Homo sapiens) (UniProt P47895). Nature of the assay: qHTS for Inhibitors of the Aldehyde Dehydrogenase Family (ALDH1A3) Primary screen (AID 2061315).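 Note: plate controls were DMSO vehicle for no effect and reference inhibitor for full effect.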

Results filed as inconclusive are left out. Unmarked numbers belong to inactive results. Active and inactive are the calls of the source. Calls come from the whole dose curve; as a rule, active = well fitted curve in the direction sought with a large enough effect; inconclusive = small, poorly fitted or top-dose-only effect, or another doubt; inactive = no such curve, though single readings can be large; an effect the other way counts as inactive or inconclusive.

For `Cc1cccc(C(=O)N2CCc3cc(-c4nc(NC(=O)Cc5ccc6c(c5)OCO6)sc4C)ccc32)c1`, the Potency entry in assay [1] and in assay [2] was “inactive” in each case.
Turning to `C=C(NC(=O)C(=C)NC(=O)c1csc(C2=NC3c4csc(n4)C4NC(=O)c5csc(n5)C(C(C)(O)C(C)O)NC(=O)C5CSC(=N5)/C(=C/C)NC(=O)C(C(C)O)NC(=O)c5csc(n5)C3(CC2)NC(=O)C(C)NC(=O)C(=C)NC(=O)C(C)NC(=O)C(C(C)CC)NC2C=Cc3c(C(C)O)cc(nc3C2O)C(=O)OC4C)n1)C(N)=O` (stereo not given), the Potency result in assay [1] and in assay [2] was “inactive” in each case.
For `O=C(CNC(=O)c1ccccc1)OC(C(=O)Nc1cc([N+](=O)[O-])ccc1F)c1ccccc1` (stereo not given), the Potency entry in assay [1] and in assay [2] was “inactive” in each case.
Regarding `O=c1[nH]cnc2c1ncn2[C@H]1CC[C@@H](CO)O1`, the Potency result in assay [1] and in assay [2] was “inactive” each time.
`Cc1ccc(S(=O)(=O)Nc2cccc3cccnc23)cc1`: the Potency entry in assay [1] and in assay [2] was “inactive” each time.
Turning to `Cc1cc2c(s1)c1cnn(Cc3c(F)cccc3C(F)(F)F)c(=O)c1n2C`, the Potency entry in assay [1] and in assay [2] was “inactive” each time.
Take `CN(Cc1ccco1)c1ncnc2ccc(-c3ccc4c(c3)OCCO4)cc12`: the Potency entry in assay [1] and in assay [2] was “inactive” each time.
For the compound `CCN(CC)CCCCn1c(-c2ccccc2)nc2c(N(CCOC)CCOC)nc(C)nc21`, the Potency entry in assay [1] and in assay [2] was “inactive” throughout.
Regarding `Cc1ccc(C[C@H](C(=O)O)N2C(=O)c3ccc(C(=O)O)cc3C2=O)cc1`, the Potency result in assay [1] and in assay [2] was “inactive” throughout.
Turning to `O=C(Cc1ccc(Cl)c(Cl)c1)Nc1ccc(S(=O)(=O)NCc2ccco2)cc1`, the Potency result in assay [1] and in assay [2] was “inactive” each time.
`N#Cc1c(-c2ccccc2)no[n+]1[O-]`: the Potency entry in assay [1] and in assay [2] was “inactive” in each case.
Take `Cc1nc2ccc(Nc3nc(-c4ccncc4)nc4ccccc34)cc2s1`: the Potency result in assay [1] and in assay [2] was “inactive” each time.
On to `Cc1nc(NC2CCCCC2)c2nc(-c3ccccc3)n(CCN3CCCC3)c2n1`, for which the Potency entry in assay [1] and in assay [2] was “inactive” each time.
Turning to `COC(=O)Nc1sc2c(c1C(N)=O)CCCC2`, the Potency result in assay [1] and in assay [2] was “inactive” throughout.
Regarding `CC1(C)CC[C@]23CO[C@@]4(CCC5[C@@]6(C)CC[C@H](O[C@@H]7OC[C@H](O[C@@H]8O[C@H](CO)[C@@H](O)[C@H](O)[C@H]8O)[C@H](O)[C@H]7O[C@@H]7O[C@H](CO)[C@@H](O[C@@H]8O[C@H](CO)[C@@H](O)[C@H](O)[C@H]8O)[C@H](O)[C@H]7O)[C@@](C)(CO)C6CC[C@@]5(C)[C@]4(C)C[C@H]2OC2OCC(O)C(O)C2O)C3C1` (stereo not given in full), the activity change, negative = inhibition in assay [1] is -1.32% [at 11.2 µM]; in assay [2], 1.39% [at 11.2 µM].
As for `Cc1cn([C@H]2C[C@H](N[S+](=O)([O-])Cc3ccccc3)[C@@H](CO)O2)c(=O)[nH]c1=O`, the Potency entry in assay [1] and in assay [2] was “inactive” in each case.
With `O=C1CCCC2=C1C(c1[nH]ncc1Cl)NC(=NCCc1cccnc1)N2` (stereo not given), the Potency entry in assay [1] and in assay [2] was “inactive” each time.
In the case of `CN1CCN(c2cc(-c3nc(Nc4ccc(F)c(F)c4)c4ccccc4n3)ccn2)CC1`, the Potency entry in assay [1] and in assay [2] was “inactive” in each case.
Take `O=C(O)c1ccc(O)c2ncc(N3CCC(N4CCOCC4)C3)cc12` (stereo not given): the Potency result in assay [1] and in assay [2] was “inactive” each time.
As for `N#Cc1nc(NC2CCCC2)c2ncn(-c3cc(F)cc(F)c3)c2n1`, the Potency entry in assay [1] and in assay [2] was “inactive” each time.
`Cc1ccnc(NC(=S)N2CC[C@@H](Nc3cccc(C(F)(F)F)c3)C2)c1`: the Potency result in assay [1] and in assay [2] was “inactive” each time.
Turning to `CN(Cc1cccs1)c1ncnc2ccc(-c3ccc4cn(C)nc4c3)cc12`, the Potency entry in assay [1] and in assay [2] was “inactive” each time.
For `FC(F)(F)c1ccccc1-c1nc(NCc2ccc(-c3ccc(Cl)cc3)cc2)c2ccccc2n1`, the Potency result in assay [1] and in assay [2] was “inactive” in each case.
Regarding `COC(=O)c1ccc2nc(NC3=NC(c4[nH]ncc4Cl)C4=C(CCCC4=O)N3)oc2c1` (stereo not given), the Potency entry in assay [1] and in assay [2] was “inactive” each time.
As for `Nc1nc(NCc2ccc(-c3ccnc(C(F)(F)F)c3)cc2)c2ccccc2n1`, the Potency entry in assay [1] and in assay [2] was “inactive” throughout.
Take `CC(C)C1CCC(C(=O)Nc2ccc(S(=O)(=O)Nc3nccs3)cc2)CC1` (stereo not given): the Potency entry in assay [1] and in assay [2] was “inactive” in each case.
`COC/C=C/c1cc(F)c(S(=O)(=O)N2CCN(S(=O)(=O)c3ccc4c(c3)OCCO4)CC2)cc1F`: the Potency result in assay [1] and in assay [2] was “inactive” in each case.
As for `COc1ccc(-n2ncc3c2CCCC3NC(=O)c2ccc3ncccc3c2)cc1` (stereo not given), the Potency result in assay [1] and in assay [2] was “inactive” in each case.
`Oc1ccc(COC2CCCC2)c2cccnc12`: the Potency result in assay [1] and in assay [2] was “inactive” each time.
For the compound `CC1CN(c2cc3c(cc2F)c(=O)c(C(=O)O)cn3-c2ccc(F)cc2F)CCN1` (stereo not given), the Potency entry in assay [1] and in assay [2] was “inactive” each time.
On to `Cc1cc2c(s1)c1cnn(Cc3ccc(F)cc3Cl)c(=O)c1n2C`, for which the Potency entry in assay [1] and in assay [2] was “inactive” each time.
On to `O=C1CCCC2=C1C(c1[nH]ncc1Cl)N=C(Nc1cccnc1)N2` (stereo not given), for which the Potency result in assay [1] and in assay [2] was “inactive” in each case.
Turning to `O=c1c2ccccc2nc(-c2ccccc2O)n1Cc1ccccc1`, the Potency entry in assay [1] and in assay [2] was “inactive” throughout.
`Cc1cc2c(s1)c1cnn(Cc3ccc(C(F)(F)F)cc3)c(=O)c1n2C`: the Potency entry in assay [1] and in assay [2] was “inactive” each time.
In the case of `Cc1ccc(NC(=O)c2cnn3c(C)cc(C)nc23)c(C)c1`, the Potency entry in assay [1] and in assay [2] was “inactive” each time.
Take `CCCn1c(-c2ccc(F)cc2)nc2c(N3CCN(CCC(=O)OCC)CC3)nc(C)nc21`: the Potency entry in assay [1] and in assay [2] was “inactive” each time.
With `Cc1cc(NS(=O)(=O)c2ccc(NC(=O)Cc3cccc(Cl)c3)cc2)no1`, the Potency entry in assay [1] and in assay [2] was “inactive” throughout.
With `O=C(NCCc1nc2ccccc2n1CCO)C1CCCCC1`, the Potency result in assay [1] and in assay [2] was “inactive” in each case.
As to `COc1cc(O)c(C(CC(=O)N2CCC(Cc3ccccc3)CC2)c2ccc(C)cc2)c(OC)c1` (stereo not given), the Potency entry in assay [1] and in assay [2] was “inactive” throughout.
`Cc1ccccc1C(=O)N1CCc2cc(-n3cc(NC(=O)Cc4ccccc4)cn3)ccc21`: the Potency entry in assay [1] and in assay [2] was “inactive” in each case.
